Hits are enriched below; roughly 12% of the tested compounds scored in any of these assays.
BAZ2B block: qHTS Assay for Inhibitors of BAZ2B | Bromodomain adjacent to zinc finger domain protein 2B (Homo sapiens), Q9UIF8 | AlphaScreen BAZ2B-H3K14Ac peptide displacement | Potency, µM (highest dose often 114 µM), for inactives: top-dose activity change, negative = inhibition, actives largely listed as inhibitors | hit rate 4.4% among 360,000 | AID 504333, 2011; also: % is scaled to controls: 0 for no effect and ±100 for the full control effect; nearly all actives have a fitted effect of over 60% in size
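Inhibition is scored as reduced AlphaScreen emission. The BAZ2B/b-H3(5-23)K14Ac complex (50 nM each) in PBS pH 7.4, 0.01% Tween-20 meets compound (up to 110 uM) for 30 min at RT before bead addition.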
G9a inh: qHTS Assay for Inhibitors of Histone Lysine Methyltransferase G9a. hit rate 8.8% among 350,000. G9a H3K9 monomethylation, AlphaScreen, 2 h. Potency, µM (doses to about 102 µM), for the others: top-dose activity, negative = inhibition, most hits filed as inhibitors; also: % is scaled to controls: 0 for no effect and ±100 for the full control effect; nearly all actives have a fitted effect of over 75% in size
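Methyltransferase reactions run at room temperature for 2 h (20 nM enzyme, 500 nM biotin-H3K9 peptide, 20 uM SAM) after a 15 min compound preincubation; product detected by AlphaScreen beads and anti-H3K9me1 antibody.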
JMJD2A Tudor inh: qHTS Assay for Inhibitors of JMJD2A-Tudor Domain; AlphaScreen JMJD2A-Tudor / H3K4me3 peptide binding; AID 504339, 2011; Potency, µM (series often up to 114 µM), for the others: top-dose activity change, negative = inhibition, most hits filed as inhibitors; hit rate 4.4% among 390,000; Lysine-specific demethylase 4A (Homo sapiens), O75164; also: % is scaled to controls: 0 for no effect and ±100 for the full control effect; nearly all actives have a fitted effect of over 50% in size
L3MBTL1 block: qHTS Assay for the Inhibitors of L3MBTL1; hit rate 0.66% among 230,000; AlphaScreen L3MBTL1–H3K9me1 peptide binding; Potency, µM (highest dose often 57.1 µM), for the others: top-dose activity, negative = inhibition, usual class: inhibitors; AID 485360, 2010; also: % is scaled to controls: 0 for no effect and ±100 for the full control effect; nearly all actives have a fitted effect of over 60% in size
Target sequence (Q9Y468 whole entry, looked up): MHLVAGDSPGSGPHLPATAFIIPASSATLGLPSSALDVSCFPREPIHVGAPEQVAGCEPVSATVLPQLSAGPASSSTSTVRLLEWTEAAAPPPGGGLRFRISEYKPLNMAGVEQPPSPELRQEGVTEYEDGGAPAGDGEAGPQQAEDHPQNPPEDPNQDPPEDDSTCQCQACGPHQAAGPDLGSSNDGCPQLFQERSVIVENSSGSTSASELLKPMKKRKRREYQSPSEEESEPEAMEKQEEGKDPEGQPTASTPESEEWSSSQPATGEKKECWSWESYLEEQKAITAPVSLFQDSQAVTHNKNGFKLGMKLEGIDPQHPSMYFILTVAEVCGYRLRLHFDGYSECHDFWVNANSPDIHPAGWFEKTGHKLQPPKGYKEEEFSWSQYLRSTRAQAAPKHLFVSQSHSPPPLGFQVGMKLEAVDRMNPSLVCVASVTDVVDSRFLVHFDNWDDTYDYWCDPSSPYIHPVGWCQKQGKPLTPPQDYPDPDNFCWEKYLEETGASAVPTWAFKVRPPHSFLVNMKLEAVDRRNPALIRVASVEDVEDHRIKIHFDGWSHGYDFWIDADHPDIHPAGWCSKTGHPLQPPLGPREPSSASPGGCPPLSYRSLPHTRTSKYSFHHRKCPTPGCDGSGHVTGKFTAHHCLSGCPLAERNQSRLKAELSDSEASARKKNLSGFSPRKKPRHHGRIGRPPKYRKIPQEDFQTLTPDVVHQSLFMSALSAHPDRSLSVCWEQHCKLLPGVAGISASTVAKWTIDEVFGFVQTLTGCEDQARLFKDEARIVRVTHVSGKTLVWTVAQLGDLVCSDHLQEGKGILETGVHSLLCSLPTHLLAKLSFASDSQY
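AlphaScreen proximity signal between nickel-chelate acceptor and streptavidin donor beads (final 10 ug/mL) reports binding of 50 nM L3MBTL1 to 75 nM biotin-H3 K9me1 peptide; complex incubated with compounds 30 min at room temperature; cefsulodin titration as control.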
Sfp inh: qHTS Assay for Inhibitors of Bacillus subtilis Sfp phosphopantetheinyl transferase (PPTase) | Biochemical Sfp PPTase activity, qHTS | 4'-phosphopantetheinyl transferase ffp (Bacillus subtilis), Q9F4F7 | hit rate 3.5% among 310,000 | AID 1490, 2009 | Potency, µM, without a hit: largest response in the series, negative = inhibition, actives largely listed as inhibitors;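 also: the enzyme is Sfp with the accession as filed and its product quenches rhodamine fluorescence; 0% = enzyme reaction without inhibitor and -100% = no enzyme wells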
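Step 1, compound plus 15 nM Sfp-PPTase, 15 min, room temperature. Step 2, add rhodamine-CoA (5 uM) and BHQ-2-YbbR (12.5 uM). Step 3, read 525/598 nm fluorescence at 0 and 30 min.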
HP1b binding inh: HTS for Inhibitors of HP1-beta Chromodomain Interactions with Methylated Histone Tails; AlphaScreen HP1-beta / biotin-H3K9me3 peptide binding; Potency, µM (doses to about 114 µM), for the others: at the highest dose activity change, negative = inhibition, usual class: inhibitors; hit rate 0.56% among 390,000; AID 540317, 2011; also: nearly all actives have a fitted effect of over 70% in size
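Compound inhibition of the preformed complex between 50 nM HP1-beta and 50 nM biotinylated H3K9me3 peptide was read by AlphaScreen. Buffer was PBS pH 7.4 with 0.01% Tween-20. Incubations ran 30 min at room temperature, with 10 ug/mL donor/acceptor beads.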
An asterisk follows results filed as active; [ ] = remark or other dose. Calls follow the shape of the dose curve; as a rule, active = well fitted curve in the direction sought with a large enough effect; inconclusive = small, poorly fitted or top-dose-only effect, or another doubt; inactive = no such curve, though single readings can be large; an effect the other way counts as inactive or inconclusive. Potency is read from the fitted curve at half-maximal effect.

Results for Cc1nc(SC2CC(=O)N(c3ccccc3)C2=O)n[nH]1 (stereo unspecified) ?
BAZ2B block: inconclusive; JMJD2A Tudor inh: inconclusive; L3MBTL1 block: 20%; Sfp inh: 16µM*; HP1b binding inh: inconclusive

How did Cc1cc(NS(=O)(=O)c2ccc(Nc3nc(-c4ccc(O)cc4)cs3)cc2)no1 do in these assays?
BAZ2B block: inconclusive; G9a inh: 50µM*; JMJD2A Tudor inh: inconclusive; L3MBTL1 block: -1%; Sfp inh: -30%; HP1b binding inh: -20%

How did O=C(O)CC1=C(O)C(=O)N(c2ccccc2)C1c1ccccc1 (stereo unspecified) do in these assays?
BAZ2B block: 9%; G9a inh: 13µM*; JMJD2A Tudor inh: -20%; L3MBTL1 block: -14%; Sfp inh: -26%; HP1b binding inh: 40%

How did O=C(CCS(=O)(=O)c1ccc2c(c1)NC(=O)CS2)NCCc1ccc(Cl)cc1 do in these assays?
BAZ2B block: -18%; G9a inh: 10%; JMJD2A Tudor inh: 16µM*; Sfp inh: 12%; HP1b binding inh: 13%

Results for c1cc2ccc3ccc(CN4CCOCC4)c4ccc(c1)c2c34 ?
BAZ2B block: 31%; G9a inh: 2%[59 µM]; JMJD2A Tudor inh: 2%; L3MBTL1 block: 11%; Sfp inh: -13%; HP1b binding inh: 68%

How did COc1ccc(Cc2c(O)nc(SCC(=O)NC34CC5CC(CC(C5)C3)C4)[nH]c2=O)cc1 do in these assays?
BAZ2B block: inconclusive; G9a inh: 45µM*; JMJD2A Tudor inh: -17%; L3MBTL1 block: 8%; Sfp inh: 10%; HP1b binding inh: 30%

What do the screens show for `Cc1cccc2nc(CSc3nc4[nH]ncc4c(=O)n3-c3ccccc3Cl)cc(=O)n12`?
BAZ2B block: -19%; G9a inh: -10%; JMJD2A Tudor inh: -8%; L3MBTL1 block: -4%; Sfp inh: 5%; HP1b binding inh: 37%

Results for CN1CCN(Cc2cccc(Oc3ccc(Cl)cc3)c2)CC1 ?
BAZ2B block: -10%; G9a inh: inconclusive; JMJD2A Tudor inh: -21%; Sfp inh: 10%; HP1b binding inh: 11%

How did CC1CCN(CCOCCOc2ccccc2Br)CC1 do in these assays?
BAZ2B block: 56µM*; G9a inh: inconclusive; JMJD2A Tudor inh: 2.5µM*; L3MBTL1 block: 7%[11.4 µM]; Sfp inh: -12%; HP1b binding inh: inconclusive

Results for Cc1nc2ncccn2c1-c1csc(Nc2ccc(S(N)(=O)=O)cc2)n1 ?
BAZ2B block: -2%; JMJD2A Tudor inh: -15%; L3MBTL1 block: 5%; Sfp inh: -20%; HP1b binding inh: 24%

How did CC[n+]1ccc(C[n+]2ccccc2)c2ccccc21 do in these assays?
BAZ2B block: 10µM*; G9a inh: 1.6µM*; JMJD2A Tudor inh: inconclusive; L3MBTL1 block: inconclusive; Sfp inh: 50µM*; HP1b binding inh: 79µM*

What do the screens show for `CN(Cc1ccco1)C(=O)CSc1nc(C2CC2)n(-c2ccccc2)n1`?
BAZ2B block: inconclusive; G9a inh: 32µM*; JMJD2A Tudor inh: -19%; L3MBTL1 block: -10%; HP1b binding inh: 31%

What do the screens show for `CCn1c(SCc2nc3ccccc3s2)nnc1-c1ccccc1`?
BAZ2B block: -5%; G9a inh: inconclusive; JMJD2A Tudor inh: -10%; Sfp inh: 19%; HP1b binding inh: 38%

What do the screens show for `Cc1ccc(-c2cc(-c3n[nH]c(=S)n3C)c3ccccc3n2)cc1`?
BAZ2B block: inconclusive; G9a inh: 2µM*; JMJD2A Tudor inh: inconclusive; L3MBTL1 block: -10%; Sfp inh: inconclusive; HP1b binding inh: -30%

What do the screens show for `O=C(COc1c(Cl)cccc1Cl)Nc1ccccc1N1CCCC1`?
BAZ2B block: inconclusive; JMJD2A Tudor inh: inconclusive; Sfp inh: -4%; HP1b binding inh: -7%

How did Cc1ccc(CN2CCc3[nH]c(=S)[nH]c(=O)c3C2)cc1 do in these assays?
BAZ2B block: -13%; G9a inh: inconclusive; JMJD2A Tudor inh: -12%; Sfp inh: -13%; HP1b binding inh: 19%[57 µM]

Results for CCN1CCN(CC(=O)N2c3ccccc3Sc3ccccc32)CC1 ?
BAZ2B block: -6%; G9a inh: -24%; JMJD2A Tudor inh: -4%; Sfp inh: 19%; HP1b binding inh: 22%

Results for O=C(NCc1n[nH]c(=S)n1-c1ccc(Cl)c(Cl)c1)c1cccs1 ?
BAZ2B block: inconclusive; G9a inh: inconclusive; JMJD2A Tudor inh: -14%; Sfp inh: 89µM*; HP1b binding inh: 19%

What do the screens show for `COc1ccccc1CNc1cc(-c2ccc(C(=O)N(C)C)cc2)ncn1`?
G9a inh: 0%[0.501 µM]; Sfp inh: 16%

How did O=S(=O)(c1cnc[nH]1)N1CCN(C(c2ccc(F)cc2)c2ccc(F)cc2)CC1 do in these assays?
BAZ2B block: -16%; JMJD2A Tudor inh: inconclusive; Sfp inh: -7%; HP1b binding inh: 5%[57 µM]

What do the screens show for `O=C(NNS(=O)(=O)c1ccccc1[N+](=O)[O-])c1ccccc1Cl`?
BAZ2B block: -10%; G9a inh: -6%; JMJD2A Tudor inh: -16%; L3MBTL1 block: -2%; Sfp inh: 1%; HP1b binding inh: 40%

What do the screens show for `COc1cc(OC)c(NC(=O)C(C)n2nc(-c3ccc(C)cc3)c3c(c2=O)CCCC3)cc1Cl` (stereo unspecified)?
BAZ2B block: -32%; G9a inh: inconclusive; JMJD2A Tudor inh: -29%; HP1b binding inh: 9%

Results for S=C(c1ccc(-c2cc(Cl)ccc2Cl)o1)N1CCOCC1 ?
BAZ2B block: 35µM*; G9a inh: 8.9µM*; JMJD2A Tudor inh: inconclusive; L3MBTL1 block: -24%; Sfp inh: 25µM*; HP1b binding inh: 18µM*

How did O=C(Oc1cccc2cccnc12)c1ccccc1 do in these assays?
G9a inh: 43%[59 µM]; Sfp inh: -15%

How did COc1cc2nc(C3CCC3)nc(N3CCN(c4ccccc4OC)CC3)c2cc1OC do in these assays?
BAZ2B block: inconclusive; G9a inh: inconclusive; JMJD2A Tudor inh: inconclusive; L3MBTL1 block: 28µM*; Sfp inh: -23%; HP1b binding inh: -21%
